Screens deposited in PubChem by National Center for Advancing Translational Sciences (NCATS).
The list is not random: actives were taken first. Their share in the collection is about 21%.
Shiga toxin inh: inhibitors of Shiga toxin in Vero cells | Vero cells, Shiga toxin protein synthesis inhibition reporter | inhibition, % at 38.7 µM | 290,000 compounds, 9.2% hits | AID 2315; in the data active = inhibition mostly above about 28%, no sharp cut-off; inactive = mostly below about 43%; note: 0% is about no effect
Pf growth 96h: inhibits malaria parasite growth, 96 h | Potency, µM (doses to about 28.7 µM), for the others: at the top dose activity change, negative = inhibition, hits mostly inhibitors | P. falciparum luciferase reporter growth, 96 h | 320,000 compounds, 6.9% hits; note: potency is the fitted concentration of half-maximal effect; % is set by controls: 0 for no effect and ±100 for the full control effect
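Compounds incubated with erythrocytes infected by luciferase-expressing P. falciparum (2% hematocrit, 0.05% parasitemia final) for 96 hours, 37 C in 5% CO2. Growth inhibition scored as decreased luciferase luminescence.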
CHX counter: counter-screen hit for Shiga toxin inhibitors, cycloheximide; 300,000 compounds, 12% hits; cell reporter, cycloheximide protein synthesis inhibition counterscreen; max response, %; in the data active = max response mostly above about 13%, no sharp cut-off; inactive = mostly below about 14%; note: read at 38.3 µM for the half of the compounds with a filed dose; 0% is about no effect
Pf growth 48h: P. falciparum growth inhibition at 48 hours (one generation) | P. falciparum luciferase growth in erythrocytes, 48 h | Potency, µM (doses to about 28.7 µM), inactives show at the highest dose activity change, negative = inhibition, most hits filed as inhibitors | AID 504832 | 310,000 compounds, 5.9% hits; note: potency is the fitted concentration of half-maximal effect; % is set by controls: 0 for no effect and ±100 for the full control effect
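A one-generation exposure of luciferase-tagged malaria parasites in RPMI 1640/Albumax erythrocyte culture, 37 C and 5% CO2. Inhibition is inferred from decreased luminescence after adding detection reagent.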
NS1 inh: influenza NS1 inhibition. 270,000 compounds, 0.4% hits. AID 2326. Potency, µM (titrated, usually from 46.1 µM), for inactives: top-dose activity, positive = more growth; calls by dose curve; note: potency is the fitted concentration of half-maximal effect; actives are rising curves; nearly all actives have a fitted effect of over 50% in size
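Recovery from NS1-induced slow growth read by OD600 in budding yeast switched to galactose assay medium (pH 6.0, -URA) at 1:100 dilution. Compound 23 nl per well; the matching strain lacking NS1 serves as control.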
Numbers without * were called inactive; i = inactive; ? = inconclusive; / = no result given; ! = not active in a repeat; [ ] = dose if it differs, or a comment. Unless noted, calls come from the whole dose curve; as a rule, active = well fitted inhibition curve with a large enough effect; inconclusive = small, poorly fitted or top-dose-only effect, or another doubt; inactive = no such curve, though single readings can be large or run the other way.

SMILES	Shiga toxin inh	Pf growth 96h	CHX counter	Pf growth 48h	NS1 inh
COc1cccc(N/N=C/c2cccc(Br)c2O)c1	88*	49%	30*	97%	4%
Nc1nonc1C(=O)NCCNCc1c(OCc2ccccc2F)ccc2ccccc12	-19	/	-5	4.7µM*	1%
COC(=O)c1ccc2nc(Nc3nc4c(F)cc(F)cc4s3)sc2c1	-15	-27%	57*	39%	14%
C/C(Cn1nc([N+](=O)[O-])cc1C)=N\NC(=O)COc1ccc(Cl)cc1Cl	-3	-60%	-2	2%	-11%
Cc1nn(Cc2c(F)c(F)c(F)c(F)c2F)c(C)c1NC(=O)c1ccc(COc2cc(Cl)ccc2Cl)cc1	109*	18%	54*	72%	12%
CCOC(=O)c1c(NC(=O)Cn2ccsc2=N)sc(C)c1C	-11	2%	-6	-6%	/
CC1(C)CC(=O)C(C(=O)/C=C/c2ccco2)C(=O)C1	-13	0%	-2	0%	13%
Cc1noc(C)c1COc1ccc(C(=O)Nc2ncccc2O)cc1	/	?	/	7.4µM*	/
Oc1ccccc1-c1csc(-c2ccccc2)n1	159*	-10%	75*	443%	/
COC(=O)/C=C/c1oc2ccccc2c1C	38	13%	15	19%	/
COc1ccc(OC)c(Cc2nnc(CCC(=O)NCc3nc4ccccc4s3)o2)c1	32	7.4µM*	16	0%	1%
Cc1ccc(CNc2ccc3c(c2)OCO3)cc1	100*	-12%	42*	?	2.8µM*
COc1cc(C(=O)NNC(=S)Nc2ccc(S(N)(=O)=O)cc2)cc(OC)c1OC	-8	4%	-7	4%	5%
COc1ccc(/C=C(\NC(=O)c2ccc(Cl)cc2)C(=O)NCC2CCCO2)cc1OC (centres undefined)	9	5%	7	-16%	-17%
COc1ccccc1CNC(=O)CSC1=NCCS1	28	6%	19*	31%	4%
O=C1c2ccc(-c3ccc(F)cc3OCc3ccccc3)cc2S(=O)(=O)c2cccc(C(=O)N3CCCC3)c21	/	?	/	4.7µM*	/
CCOc1ccc(C(=O)C[n+]2ccccc2C)cc1	-5	?	-2	?	-5%
Cn1c(C(=O)N2CCN(c3ccc(Cl)cc3)CC2)cc2c(=O)n(C)c3ccccc3c21	/	/	/	/	-4%
NC(=O)c1ncc(C(F)(F)F)cc1Oc1cccnc1	-5	?	-2	4%	/
C=C(C)Cn1cnc2cc(C)c(C)cc21	-15	181%	13	-22%	/
COc1coc(/C=C/C(=O)O)cc1=O	19	-36%	10	20%	?
COc1ccc2c(c1)c(CC(=O)Nc1ccc(C(C)=O)cc1)c(C)n2C(=O)c1ccc(Cl)cc1	83*!	-26%	47*	-20%	22%
CCN(CC)S(=O)(=O)c1cnccc1N1CCN(c2cccc(Cl)c2)CC1	-13	2.9µM*	-4	3.3µM*	-49%
O=C(CN1CCN(C(=O)c2ccco2)CC1)Nc1ccc(F)cc1F	36*	?	24*	-2%	10%
CN(CCCN1CCCCC1)C(=O)CCc1nnc(C2CCCCC2)o1	9	-10%	-3	1%	-3%
SMILES	Shiga toxin inh	Pf growth 96h	CHX counter	Pf growth 48h	NS1 inh
CC1CCc2c(sc(NC(=O)/C=C/c3cccs3)c2C(=O)O)C1 (centres undefined)	-3	9.3µM*	11	6%	-27%
CCc1noc(N)c1C(=O)Nc1ccc(Cl)cc1	-5	5%	-2	22%	-18%
Cc1cc(/C=C2/SC(=O)NC2=O)c(C)n1-c1ccc(N2CCOCC2)cc1	24	-7%	8	-29%	5%
O=C(CS(=O)(=O)Cc1ccccc1)Nc1ccc(Cl)cn1	9	16%	1	2%	-24%
O=C(CSc1nnc(-c2ccccc2)c(-c2ccccc2)n1)Nc1ncc(Cl)cc1Cl	34*	?	18*	10%	0%
COC(=O)c1ccccc1NC(=S)N1CCN(c2ccccc2)CC1	2	-5%	-8	14%[0.00184 µM]	-1%
NCC12CC3CC(C1)CC(c1ccc(Cl)cc1)(C3)C2	-24	18%	-9	?	/
CC(C)c1ccc(/C=C/C(=O)O)cc1	-1	2%	5	8%	-88%
CCCCN(CC)S(=O)(=O)c1ccc(C(=O)N(CCCN(C)C)c2nc3cc(C)cc(C)c3s2)cc1	-18	11%	-4	?	/
O=C(c1ccc(-n2cnnn2)cc1)N(C1CCCCC1)C1CCCCC1	-10	-15%	0	?	/
COC(=O)[C@@]1(Cc2ccc(OC)cc2)[C@H]2c3cc(C(=O)N4CCCC4)n(Cc4ccc(C)o4)c3C[C@H]2CN1C(=O)c1ccccc1	-9	2.1µM*	-3	?	?
O=c1oc2ccccc2c2c1C1O[C@](c3ccsc3)(Cc3c1ccc1ccccc31)O2	i	?	19*	45%[5.75 µM]	12%
S=c1[nH]ncn1/N=C/c1ccc(N2CCOCC2)cc1	32*	92%	26*	/	5%
Cc1nc(-c2cccc(NC(=O)c3ccc(Br)o3)c2)cs1	25	?	16	-9%	-55%
O=C(/C=C/c1ccco1)N1CCN(c2ccccc2)CC1	28	-10%	20	-14%	-5%
c1ccc(Cn2ccc(-c3cnc(-c4ccccc4)s3)n2)cc1	109*	286%	41*	/	-93%
COc1ccc(-c2ccc(=O)n(CC(=O)NC3CCc4ccccc43)n2)cc1OC (centres undefined)	-14	24%	-1	?	11%
CCOc1ccc(NC(=O)c2cc(C3CC3)nc3c2cnn3C(C)C)cc1OC	/	13µM*	/	12µM*	/
CCn1cc(C(=O)NCCc2ccc(OC)c(OC)c2)c(=O)c2cc(S(=O)(=O)N3CCOCC3)ccc21	13	?	-1	10µM*	-2%
O=C(Nc1cccnc1Cl)c1cccnc1Cl	-11	25%	-4	/	0%
NCC(O)COCCC12CC3CC(CC(C3)C1)C2 (centres undefined)	-26	-1%	7	9%	?
CC(=O)c1c(C(C)=O)c(C)n(-c2nc(-c3cccs3)c(C)s2)c1C	15	/	-1	?	-18%
O=C(Oc1cccc(Nc2ncnc3ccccc23)c1)c1cccnc1	16	19%	7	?	-5%
CCN(CC)CCn1c(NCc2ccccn2)nc2ccccc21	11	-9%	-6	/	-4%
CC1CCc2c(sc(NC(=O)c3ccco3)c2C(=O)O)C1 (centres undefined)	126*	21%	40*	15%	-108%
Cc1c(C(=O)N2CCN(c3ncccn3)CC2)oc2c(Cl)cccc12	/	-20%	/	?	/
C/C(=N\NC(=O)c1ccc(N2CCCC2=O)cc1)c1ccccc1	17	60%	-1	15%	-7%
